This is an account of results in PubChem BioAssay (NCI).

About 83,000 compounds went through this panel and 20% of them were active in at least one assay; those are over-represented in the sample as a whole.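 Note: values are percent growth. 100 is the growth of untreated cells, values between 100 and 0 indicate rising inhibition; between -100 and 0 indicates cell death.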 Calls of active or inactive are those of the source. How the source made its calls: active means growth percent below 10; inactive means the rest.

For this assay, the system named is HL-60(TB) leukemia. The assay is described as follows: NCI-60 one-dose screen, 48 h (100 = growth as untreated, 0 = no growth, -100 = all killed). The conditions noted are these: 10 µM unless noted.
Turning to `S=c1[nH]c2cc(Cl)ccc2o1`, the growth is 86.5% (inactive).
As for `N=C1CCC(=N)c2c1c(O)c1ccccc1c2O`, the growth is 129% (inactive).
Consider `N=c1nc(N)ncn1-c1ccccc1`, for which the growth was 110% (inactive).
Turning to `CC(=O)c1ccc(N=C(C#N)C2=C(O)c3ccccc3C2=O)cc1`, the growth is 86.2% (inactive).
In the case of `CC(=O)O[C@@H]1C[C@]2(C(C)C)O[C@@]1(C)[C@@H]1CCC(C)=C1[C@@H]2OC(=O)/C=C/c1ccccc1`, the growth was 78.8% (inactive).
Consider `C=C1C(=O)O[C@H]2[C@H]1CC/C(COC(=O)NCc1ccc(OC)c(OC)c1)=C\CC[C@@]1(C)O[C@@H]21`, for which the growth was 35.8% (inactive).
Consider `O=C(O)CCC(=O)c1ccc(C2CCCCCC2)cc1`, for which the growth was 107% (inactive).
Regarding `COc1ccc2nc3ccccc3c(NCc3ccc(Cl)cc3)c2c1`, the growth is -64.5% (active).
In the case of `O=C(Nc1cccc(-n2cc(-c3ccncc3)c(-c3ccc(Cl)c(O)c3)n2)c1)c1ccc(N2CCOCC2)c(C(F)(F)F)c1`, the growth was 51.6% (inactive).
Turning to `Clc1ccc(CCC(Cn2ccnc2)Sc2c(Cl)cccc2Cl)cc1` (centres undefined), the growth is 2.26% (active).
Next, `COc1ccc(OC)c(Cn2cc3c(c2)-c2oncc2CC3)c1`: 13.7% (inactive).
In the case of `O=C(/C=C/c1cc2ccccc2[nH]c1=O)c1ccc2c(c1)OCO2`, the growth was 79% (inactive).
Next, `O=C1C=CC2(NN=C(c3ccccc3)N2c2ccc(Cl)cc2)c2cccc(O)c21` (centres undefined): 23.5% (inactive); `COc1ccc2c3ccnc(C(F)(F)F)c3n(CCCCN)c2c1`: 53.8% (inactive).
In the case of `N=C(N)c1ccc(-c2ccc(-c3ccccc3)o2)cc1`, the growth was -62% (active).
As for `O=C(N/N=C/c1ccc(Cl)cc1)c1ccc(C(F)(F)F)nc1Nc1cccc(C(F)(F)F)c1`, the growth was -37.2% (active).
With `CN(C)c1ccc(/C=N/N=C(\C#N)[S][Sn]([Cl])([c]2ccccc2)[c]2ccccc2)cc1`, the growth was 0.861% (active).
Next, `O=C(/C(=C/c1ccccc1)CBr)c1ccccc1`: 9.09% (active); `CSc1ccc(Cl)c(C(=O)Nc2sccc2C(N)=O)c1`: 91.3% (inactive).
Consider `O=C1c2ccccc2CCc2ccccc21`, for which the growth was 90% (inactive).
For `CCOC(=O)c1nnn(-c2ccccc2)c1C1=CN(C)CCC1`, the growth is 84.4% (inactive).
In the case of `C1=C\CCCCN2CC[C@H]3[C@H](CCCC/C=C\CCCN4C[C@@H](CCCCC/1)C[C@@H]3C4)C2`, the growth is -35.5% (active).
For the molecule `COc1ccc(Cn2cc3c(c2-c2ccccc2)CCc2cnoc2-3)cc1OC`, the growth is 7.72% (active).
Consider `O=C(O)C(=O)O`, for which the growth is 151% (inactive).
As for `O=C(O)c1ccc(-n2cc(/C=N/Nc3ccc(Cl)cc3Cl)c(-c3ccccc3)n2)cc1`, the growth is -81.8% (active).
Under `COC(=O)c1nc(-c2ccc(C)cc2)oc1N1CCOCC1` stands 93.7% (inactive); under `Cn1cc(-c2nc(-c3c[nH]c4ncc(F)cc34)cs2)c2cccnc21`, 103% (inactive).
Take `O=NC1CC=CCC1c1ccccc1` (centres undefined): the growth was 92.6% (inactive).
As for `FC(F)(F)c1nc2c(NCc3ccc(-c4ccccc4)cc3)cccc2[nH]1`, the growth is 21.1% (inactive).
